Screening results (PubChem)
G9a block – G9a (human) methyltransferase inhibition; Q96KQ7; G9a H3K9 monomethylation, AlphaScreen, 2 h; Potency, µM (series often up to 102 µM), for the others: at the top dose activity, negative = inhibition, actives largely listed as inhibitors; hit rate 8.8% among 350,000; note: % is set by controls: 0 for no effect and ±100 for the full control effect; nearly all actives have a fitted effect of over 75% in size
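Step 1: enzyme (final 20 nM) with compound, 15 min RT. Step 2: substrate peptide 500 nM and SAM 20 uM, 2 h RT. Step 3: anti-H3K9me1 antibody and AlphaScreen beads, 10 min, then plate read.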
JMJD2A Tudor inh – inhibitors of human JMJD2A Tudor domain. AlphaScreen JMJD2A-Tudor / H3K4me3 peptide binding. hit rate 4.4% among 390,000. Potency, µM (series often up to 114 µM), for the others: at the highest dose activity change, negative = inhibition, actives largely listed as inhibitors. AID 504339; note: % is set by controls: 0 for no effect and ±100 for the full control effect; nearly all actives have a fitted effect of over 50% in size
Target sequence (O75164 whole entry, looked up, the tested form may be a part): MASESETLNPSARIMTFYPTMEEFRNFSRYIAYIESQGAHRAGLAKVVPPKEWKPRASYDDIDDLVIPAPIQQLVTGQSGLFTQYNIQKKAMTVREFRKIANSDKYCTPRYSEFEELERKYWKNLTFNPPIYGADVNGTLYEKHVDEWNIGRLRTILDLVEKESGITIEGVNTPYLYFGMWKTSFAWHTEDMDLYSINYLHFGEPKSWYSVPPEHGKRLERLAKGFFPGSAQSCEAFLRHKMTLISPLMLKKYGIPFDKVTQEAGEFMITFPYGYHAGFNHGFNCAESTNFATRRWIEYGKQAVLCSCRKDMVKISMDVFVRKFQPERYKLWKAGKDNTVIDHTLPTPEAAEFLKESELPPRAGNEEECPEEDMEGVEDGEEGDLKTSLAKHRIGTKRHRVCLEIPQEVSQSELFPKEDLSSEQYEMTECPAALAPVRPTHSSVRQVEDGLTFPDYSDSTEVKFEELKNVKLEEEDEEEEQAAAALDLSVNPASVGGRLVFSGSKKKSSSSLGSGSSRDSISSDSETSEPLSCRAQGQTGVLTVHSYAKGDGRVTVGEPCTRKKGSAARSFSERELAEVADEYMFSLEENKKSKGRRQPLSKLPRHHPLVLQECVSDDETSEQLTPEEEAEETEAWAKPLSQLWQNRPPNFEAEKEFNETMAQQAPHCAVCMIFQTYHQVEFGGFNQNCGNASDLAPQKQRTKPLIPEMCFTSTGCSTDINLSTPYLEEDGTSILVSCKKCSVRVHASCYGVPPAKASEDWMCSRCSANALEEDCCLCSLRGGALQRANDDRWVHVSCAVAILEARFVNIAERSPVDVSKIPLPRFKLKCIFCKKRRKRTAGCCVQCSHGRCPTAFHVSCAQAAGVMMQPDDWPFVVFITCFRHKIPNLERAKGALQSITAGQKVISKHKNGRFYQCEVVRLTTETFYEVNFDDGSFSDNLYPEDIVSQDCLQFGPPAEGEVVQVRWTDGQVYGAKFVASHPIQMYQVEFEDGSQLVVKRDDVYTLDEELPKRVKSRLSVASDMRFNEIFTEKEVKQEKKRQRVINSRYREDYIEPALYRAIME
Sfp inh – Sfp phosphopantetheinyl transferase inhibition; Biochemical Sfp PPTase activity, qHTS; Potency, µM, inactives show largest response in the series, negative = inhibition, hits mostly inhibitors; hit rate 3.5% among 310,000;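 note: the enzyme is Sfp with the accession as filed and its product quenches rhodamine fluorescence; 0% = enzyme reaction without inhibitor and -100% = no enzyme wells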
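Fluorescence-quenching assay: 15 nM Sfp-PPTase preincubated 15 min at room temperature with compound, then 5 uM rhodamine-CoA and 12.5 uM BHQ-2-labelled YbbR peptide added. Fluorescence (ex 525/em 598 nm) read at start and after 30 min; difference gives rate.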
BAZ2B block – blocks human BAZ2B; AlphaScreen BAZ2B-H3K14Ac peptide displacement; Potency, µM (highest dose often 114 µM), for the others: top-dose activity change, negative = inhibition, usual class: inhibitors; Q9UIF8; hit rate 4.4% among 360,000; AID 504333; note: % is set by controls: 0 for no effect and ±100 for the full control effect; nearly all actives have a fitted effect of over 60% in size
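Inhibition is scored as reduced AlphaScreen emission. The BAZ2B/b-H3(5-23)K14Ac complex (50 nM each) in PBS pH 7.4, 0.01% Tween-20 meets compound (up to 110 uM) for 30 min at RT before bead addition.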
HP1b chromo inh – blocks HP1-beta chromodomain binding to methylated histone tails | AlphaScreen HP1-beta / biotin-H3K9me3 peptide binding | hit rate 0.56% among 390,000 | P83916 | AID 540317 | Potency, µM (series often up to 114 µM), inactives show top-dose activity change, negative = inhibition, usual class: inhibitors; note: nearly all actives have a fitted effect of over 70% in size
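HP1-beta protein (50 nM final) preincubated 30 min at room temperature with biotinylated H3(1-18)K9me3 peptide (50 nM) in PBS pH 7.4, 0.01% Tween-20, then compound added for 30 min. AlphaScreen streptavidin donor/nickel chelate acceptor beads (10 ug/mL final), 30 min dark, luminescence read.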
Active calls of the source: *; ? = inconclusive; nt = not tested or not shown; [ ] = another dose, or the depositor's remark. Sampled rows, rich in hits. Any-hit rate of the full collection: about 12%. Calls come from the whole dose curve; as a rule, active = well fitted curve in the direction sought with a large enough effect; inconclusive = small, poorly fitted or top-dose-only effect, or another doubt; inactive = no such curve, though single readings can be large; an effect the other way counts as inactive or inconclusive. Potency is the fitted concentration of half-maximal effect.

SMILES | G9a block | JMJD2A Tudor inh | Sfp inh | BAZ2B block | HP1b chromo inh
COc1ccc(Nc2cc(C(=O)NCCCN(C)C3CCCCC3)c3ccccc3n2)c(OC)c1 | ? | 20µM* | nt | nt | ?
COc1cc(C2NC(=S)NC(c3ccccc3)=C2C(C)=O)cc(Cl)c1OCC(=O)O (stereo not drawn) | nt | -13.9% | 89.1µM* | -4.6% | 12.8%
Cc1ccc(Cn2ccnc2SCC(=O)Nc2ccc3c(c2)OCCO3)cc1 | ? | ? | nt | ? | 0.6%[57 µM]
COc1ccc(OC)c(C(=O)COC(=O)c2cccnc2SC)c1 | 0.8% | 35.1% | nt | 23.8% | 98.9%
C/C(CCc1ccc2c(c1)OCO2)=N\N=C(/N)SC1CC(=O)N(c2ccc(Cl)cc2)C1=O (stereo not drawn) | -26.6%[59 µM] | ? | 56.2µM* | -2.3% | -1.8%
CCCOC(=O)c1c(NC(=O)C2CCCO2)sc(C(=O)OC)c1C (stereo not drawn) | 3.55µM* | ? | 6.31µM* | -5.9% | ?
N#Cc1nc(COc2ccc(Cl)cc2)oc1NCc1ccc2c(c1)OCO2 | 28.2µM* | -14.2% | 16.2% | ? | ?
Cc1[nH]c2ccccc2c1/C=C/C(=O)c1ccncc1 | nt | -10.8% | ? | -0.4% | 22.4%
CC(C)c1ccc(S(=O)(=O)N2CCN(CC(=O)c3ccc(O)c(O)c3)CC2)cc1 | 8.91µM* | nt | 22.4µM* | 39.8µM* | nt
COCCCN1CN(S(=O)(=O)c2ccc(Cl)cc2)c2nc3ccccc3nc21 | 28.2µM* | -31.1% | 4.7% | -28.9% | 8.9%
CCOC(=O)c1c(NC(=O)COC(=O)c2ccncc2)sc(C)c1C | -30.5% | -13.0% | 79.4µM* | -22.2% | 4.3%
CCc1nccn1S(=O)(=O)c1ccc(OC)c(OC)c1 | -12.8% | -21.4% | 3.4% | 4.0% | 21.0%
O=C(NCCCN1CCCC1=O)c1ccc2c(c1)NC(=O)C(N1CCOCC1)S2 (stereo not drawn) | -44.6%[12.7 µM] | 0.0% | 70.8µM* | -1.3% | 14.9%
CC(/C=C/c1ccco1)=N/NC(=O)CNc1ccccc1C | -5.8%[59 µM] | -26.9% | 50.1µM* | -37.7% | -3.5%
Nc1cc(Br)c(N)c(Br)c1 | 50.1µM* | -15.3% | -0.9% | -32.2% | -3.8%
Cc1noc(NS(=O)(=O)c2ccc(NC(=O)c3cccc(S(=O)(=O)N(C)c4ccccc4)c3)cc2)c1C | nt | -29.9% | nt | nt | 16.5%
N#CC(=C1CCCC1)c1nc(-c2ccccc2O)cs1 | 35.5µM* | -22.7% | ? | -31.6% | 5.8%
O=C(Nc1ccc(F)cc1F)C1CCN(C(=O)c2ccc(Br)cc2)CC1 | -9.0% | -6.8% | 4.6% | -7.0% | 29.2%
CCCSC1=C(C#N)C(c2ccc(O)c(OC)c2)CC(=O)N1 (stereo not drawn) | 50.1µM* | -5.5% | 10.0% | 10.3% | 35.4%
CCCc1nnc(NC(=O)CCC(=O)N2CCC(Cc3ccccc3)CC2)s1 | -19.7% | 2.7% | 7.6% | -20.4% | 37.4%
Cc1ccc(C(=O)Nc2nnc(-c3ccco3)o2)cc1 | 8.4%[59 µM] | ? | 13.1% | 50.1µM* | 23.7%
COc1cc(/C=N/NC(=O)c2cc(C3CC3)[nH]n2)ccc1O | 0.2% | -3.2% | -0.1% | -5.3% | 52.2%
CC(O)CNc1nc2sc3c(c2c(=O)n1CCc1ccccc1)CCCCC3 (stereo not drawn) | 50.1µM* | ? | -23.3% | ? | ?
CCOC(=O)c1c(-c2ccccc2)csc1NC(=O)CSc1nc(C)cc(C)n1 | 13.0% | -15.1% | 6.5% | 1.7% | 23.1%
Cc1cc(C(=O)OCC(=O)N2CCCC2)c2ccccc2n1 | -18.0% | -4.2% | 7.0% | 6.2% | 3.5%
CCN(CC)c1ccc(Nc2cc3n(c(=O)n2)CCc2cc(OC)c(OC)cc2-3)cc1 | 20µM* | 44.7µM* | -20.9% | 22.4µM* | ?
